Sampled rows, rich in hits. Any-hit rate of the full collection: about 12%.
BAZ2B inh = inhibitors of human BAZ2B bromodomain. AlphaScreen BAZ2B-H3K14Ac peptide displacement. AID 504333. Q9UIF8. Potency, µM (titrated, usually from 114 µM), inactives show at the highest dose activity change, negative = inhibition, most hits filed as inhibitors. 4.4% of 360,000 active; also: % is scaled to controls: 0 for no effect and ±100 for the full control effect; nearly all actives have a fitted effect of over 60% in size
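AlphaScreen luminescence quantifies BAZ2B engagement of H3K14Ac peptide; the protein and biotinylated peptide are both at 50 nM final, buffer PBS pH 7.4 with 0.01% Tween-20, all steps at room temperature.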
Sfp inh = Sfp phosphopantetheinyl transferase inhibition; Q9F4F7; Biochemical Sfp PPTase activity, qHTS; Potency, µM, for the others: largest response in the series, negative = inhibition, hits mostly inhibitors; 3.5% of 310,000 active; AID 1490;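 also: the enzyme is Sfp with the accession as filed and its product quenches rhodamine fluorescence; 0% = enzyme reaction without inhibitor and -100% = no enzyme wells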
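Fluorescence-quenching assay: 15 nM Sfp-PPTase preincubated 15 min at room temperature with compound, then 5 uM rhodamine-CoA and 12.5 uM BHQ-2-labelled YbbR peptide added. Fluorescence (ex 525/em 598 nm) read at start and after 30 min; difference gives rate.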
HP1b binding inh = inhibitors of HP1-beta chromodomain binding to methylated histone tails | P83916 | AID 540317 | 0.56% of 390,000 active | AlphaScreen HP1-beta / biotin-H3K9me3 peptide binding | Potency, µM (series often up to 114 µM), for the others: at the highest dose activity change, negative = inhibition, usual class: inhibitors; also: nearly all actives have a fitted effect of over 70% in size
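HP1-beta protein (50 nM final) preincubated 30 min at room temperature with biotinylated H3(1-18)K9me3 peptide (50 nM) in PBS pH 7.4, 0.01% Tween-20, then compound added for 30 min. AlphaScreen streptavidin donor/nickel chelate acceptor beads (10 ug/mL final), 30 min dark, luminescence read.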
G9a block = inhibitors of human histone lysine methyltransferase G9a; Q96KQ7; G9a H3K9 monomethylation, AlphaScreen, 2 h; Potency, µM (series often up to 102 µM), inactives show top-dose activity, negative = inhibition, most hits filed as inhibitors; 8.8% of 350,000 active; AID 504332; also: % is scaled to controls: 0 for no effect and ±100 for the full control effect; nearly all actives have a fitted effect of over 75% in size
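Methyltransferase reactions run at room temperature for 2 h (20 nM enzyme, 500 nM biotin-H3K9 peptide, 20 uM SAM) after a 15 min compound preincubation; product detected by AlphaScreen beads and anti-H3K9me1 antibody.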
PLK1 PBD block = blocks phosphopeptide binding to human PLK1 polo-box domain; Potency, µM, inactives show max response, negative = inhibition, actives largely listed as inhibitors; Plk1 PBD binding of FITC phosphopeptide, fluorescence polarization; 2.8% of 360,000 active; also: series mostly up to about 57 µM; % is scaled to controls: 0 for no effect and ±100 for the full control effect; nearly all actives have a fitted effect of over 65% in size
Target sequence (P53350 whole entry, looked up, the tested form may be a part): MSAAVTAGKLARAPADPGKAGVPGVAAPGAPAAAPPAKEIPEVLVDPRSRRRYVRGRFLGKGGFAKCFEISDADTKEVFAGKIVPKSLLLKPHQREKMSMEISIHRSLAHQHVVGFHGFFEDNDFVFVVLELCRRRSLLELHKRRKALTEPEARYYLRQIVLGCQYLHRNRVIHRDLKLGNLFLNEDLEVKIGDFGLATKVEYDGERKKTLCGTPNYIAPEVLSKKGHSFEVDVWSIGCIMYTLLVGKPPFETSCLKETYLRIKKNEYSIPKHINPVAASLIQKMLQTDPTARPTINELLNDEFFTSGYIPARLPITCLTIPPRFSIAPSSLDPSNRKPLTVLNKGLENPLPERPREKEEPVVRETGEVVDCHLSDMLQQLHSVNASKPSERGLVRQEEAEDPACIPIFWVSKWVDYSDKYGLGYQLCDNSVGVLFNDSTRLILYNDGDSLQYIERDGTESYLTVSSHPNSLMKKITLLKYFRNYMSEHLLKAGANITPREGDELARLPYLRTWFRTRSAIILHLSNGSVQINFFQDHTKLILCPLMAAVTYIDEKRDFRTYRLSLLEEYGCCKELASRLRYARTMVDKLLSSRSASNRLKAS
JMJD2A Tudor = inhibitors of human JMJD2A Tudor domain | AlphaScreen JMJD2A-Tudor / H3K4me3 peptide binding | Potency, µM (highest dose often 114 µM), for the others: at the highest dose activity change, negative = inhibition, hits mostly inhibitors | 4.4% of 390,000 active | AID 504339; also: % is scaled to controls: 0 for no effect and ±100 for the full control effect; nearly all actives have a fitted effect of over 50% in size
* marks the source's active call; other numbers are inactive results; ? = inconclusive; / = no result given; ! = repeats disagree; [ ] = dose if it differs, or a comment. Calls follow the shape of the dose curve; as a rule, active = well fitted curve in the direction sought with a large enough effect; inconclusive = small, poorly fitted or top-dose-only effect, or another doubt; inactive = no such curve, though single readings can be large; an effect the other way counts as inactive or inconclusive. Potency is read from the fitted curve at half-maximal effect.

SMILES	BAZ2B inh	Sfp inh	HP1b binding inh	G9a block	PLK1 PBD block	JMJD2A Tudor
CCOC(=O)c1ccc(N2C(=O)CC(C(=O)OC)=C2C)cc1	-4%	-3%	-9%	-39%[59 µM]	?	-32%
COc1ccc(N2CCN(C(=O)c3cccnc3SCc3cccc(Br)c3)CC2)cc1	?	7%	?	13µM*	0%	22µM*
Cc1ccc(NC(=O)CN(C)S(=O)(=O)c2ccc3[nH]c4c(c3c2)CCCC4)c(Cl)c1	-30%	/	6%	11µM*	/	?
c1ccc2[nH]c(SCc3cn4cccnc4n3)nc2c1	-7%	-13%	27%	14µM*	-27%	4%
Cc1ccc(S(=O)(=O)N2CCc3c2cc([N+](=O)[O-])cc3[N+](=O)[O-])cc1	?	-8%	?	-12%[2.33 µM]	-21%	32µM*
CC(=O)Nc1cccc(C(=O)Nc2cccnc2)c1	0%	1%	27%	?	-4%	-16%
Cc1c(C#N)c(NC(=O)CCl)n(Cc2cccs2)c1C	-27%	7%	26%	50µM*	-11%	-16%
CN(C)CCCn1c2c(c(SCC(=O)Nc3cccc4ccccc34)nc1=O)CCCC2	3%	/	19%	40µM*	-2%	-5%
Cc1cc(N2CCN(C)CC2)ccc1NC(=O)c1cccc(S(=O)(=O)N2CCc3ccccc3C2)c1	?	-18%	?	28µM*	-3%	-35%
O=C(C[n+]1cccc2ccccc21)c1ccc([N+](=O)[O-])cc1	-31%	-4%	-17%	?	?	28µM*
COc1cc2c(cc1/C=C1/NC(=O)N(CC(=O)Nc3ccccc3)C1=O)OCO2	-18%	-5%	4%	-35%	-11%	-8%
CC(=O)OCC1=C(C(=O)O)N2C(=O)C(NC(=O)Cn3nc(C(F)F)c(Cl)c3C)C2SC1 (stereo not given)	-35%	5%	14%	50µM*	-28%	-14%
O=C1CCc2cc(NS(=O)(=O)c3ccc([N+](=O)[O-])cc3)cc3c2N1CCC3	-31%	/	15%	35µM*	-6%	-12%
CS(=O)(=O)N1CCC2(CCN(Cc3nccs3)CC2)CC1	/	?	/	-19%[12.7 µM]	/	/
CC1CCCN(C(=O)C2CC(=O)N(c3ccc(Cl)cc3)C2)C1 (stereo not given)	-3%	-7%	-20%	45µM*	-12%	-21%
CCCn1c(SCC(=O)Nc2ccccc2CC)nnc1C(C)C	7%	6%	-7%	-40%	3µM*	?
COc1ccc(NC(=O)c2c(NCc3cccs3)sc3c2CCCCC3)c(OC)c1	?	/	?	8.9µM*	/	45µM*
COc1ccc(N2CCN(CCNC(=O)Nc3ccc(C)c(Cl)c3)CC2)cc1	-35%	9%	2%	25µM*	-17%	-28%
CC(Sc1nnc(Cc2ccccc2)o1)C(=O)Nc1ccccc1[N+](=O)[O-] (stereo not given)	-19%	/	48%	17%[12.7 µM]	-6%	-14%
COC(=O)/C=C1/S/C(=N/N=C/c2ccco2)NC1=O	-15%	8%	7%	/	-2%	-20%
COc1c(C2=CC(=O)N(C)C2=O)c2c(n1C)C(=O)c1ccccc1C2=O	/	25µM*	/	/	/	/
N#Cc1ccc(CN2CCN(C(=O)CNC(=O)Cc3cccc4ccccc34)CC2)cc1	3%	/	30%	50µM*	-6%	-6%
COc1ccc(C(CCN2CCOCC2)c2c(OC)cc(OC)c3c(-c4ccccc4)cc(=O)oc23)cc1 (stereo not given)	/	?	-4%	?	-12%	?
Cc1ccc(/C=N/Nc2ccc(Cl)c(C(=O)O)c2)s1	?	-14%	7%	?	-19%	-25%
CCCOc1ccc(/C=C2/C(=O)ON=C2C)cc1Cl	-10%	50µM*	17%	28µM*	1.1µM*	6%
CCOC(=O)c1[nH]c(C)c(C(=O)N2CCc3c([nH]c4ccccc34)C2c2ccccn2)c1C (stereo not given)	50µM*	-7%	-24%	8%[0.501 µM]	-3%	?
O=C(NCc1cccnc1)C(=O)Nc1nccs1	/	-22%	/	?	/	/
COC(=O)c1c(-c2cccs2)csc1NC(=O)c1cccnc1	31%	?	102%	8%[59 µM]	-5%	18%
CC(Oc1ccccc1F)c1nnc(SCC(=O)N(c2ccccc2)C2CCS(=O)(=O)C2)o1 (stereo not given)	/	/	40%	/	-3%	-8%

Compound activity from PubChem BioAssay.
